Our source for the outcome and AC50 values is PubChem BioAssay (EPA / NIEHS).

The term AC50 denotes the midpoint of the concentration-response curve, whichever way the signal moves.

Records with an inconclusive call do not appear. Where a structure was tested more than once in an assay, its records may differ in their call. The source made the active and inactive calls. The calls were made as follows: active = hit-call score of the fitted dose curve at least 0.9, where 1 is the maximum; inconclusive = response in the unintended direction; inactive = score below 0.9.

The assay has as its system zebrafish Estrogen Receptor (ER2a), gene 317734. Description: ATG_zfER2a_XSP2: Attagene TRANS-FACTORIAL Multi-Species (XSP2) HepG2 Assay for zebrafish Estrogen Receptor (ER2a) (AID 2283818).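 Also: hits raise reporter mRNA so AC50 reflects activation of zebrafish ER2a.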 How it is done: ATG_XSP2_multi-species_TRANS is a cell-based, multiplexed assay created by modifying the existing Attagene TRANS-FACTORIAL system to include a panel of nuclear receptors from some or all the following species: human (Homo sapiens), mouse (Mus musculus), frog (Xenopus laevis), zebrafish (Danio rerio), chicken (Gallus gallus), and turtle (Chrysemys picta). The ECOTOX-FACTORIAL format uses HepG2, a human liver cell line, with measurements taken at 24 hours after chemical dosing in a 24-well plate. Xsp2 included 3 nM 6-alpha-fluorotestosterone and 1.5 nM norgestrel to stimulate the androgen receptor.ATG_zfER2a_XSP2 is one of 29 assay components measured or calculated from the ATG_XSP2_multi-species_TRANS assay. It is designed to make measurements of mRNA induction, a form of inducible reporter, as detected with fluorescence intensity signals by Reverse transcription polymerase chain reaction (RT-PCR) and Capillary electrophoresis technology.The assay endpoint ATG_zfER2a_XSP2 was analyzed in the positive analysis fitting direction relative to DMSO as the negative control and baseline of activity. Using a type of inducible reporter, measures of mRNA for gain-of-signal activity can be used to understand the reporter gene at the transcription factor-level as they relate to the gene ER. Furthermore, this assay endpoint can be referred to as a primary readout, because this assay has produced multiple assay endpoints where this one serves a reporter gene function. To generalize the intended target to other relatable targets, this assay endpoint is annotated to the nuclear receptor intended target family, where the subfamily is steroidal.
Human liver HepG2 cells are transiently transfected with multiple reporter transcription units (MRTUs) in 6-well plates using FuGene 6 reagent (Roche; 3 ml FuGene/1 mg DNA). The MRTU constructs are regulated by a cis-regulating element (promoter). […] A major difference between the CIS and TRANS system is that in CIS activities of endogenous TFs are measured, whereas the TRANS assay evaluates changes in activities of exogenous, chimeric NR-Gal4 proteins. […] At the end of 24 hour incubation, total RNA was isolated using TriZol reagent (Invitrogen). The isolated RNA is then reverse-transcribed using oligo(dT) primer and Mo-MLV reverse transcriptase (Invitrogen) with DNAse I (Ambion) treatment for 30 min. The one-tenth of the produced cDNA was amplified by PCR using Taq DNA polymerase (Invitrogen) and two reporter sequence-specific primers. The PCR products were fluorescently labeled by primer extension with 6-arboxyfluorescein (6-FAM) 5'-labeled reporter sequence-specific primer (2 min at 95 C, 20 s at 68 C and 10 min at 72 C) and these products were digested with 5U of HpaI (New England Biolabs) for 2h at 37 C. The fragments were purified using Qiaquick PCR columns (Qiagen), analyzed on an ABI 3130xL genetic analyzer (Applied Biosystems) with peak positions identified by using a set of X-rhodamine (ROX)-labeled MapMarker1000 molecular weight standards (BioVentures). The raw capillary electrophoresis data was processed using Attagraph software (Attagene).
In the case of `CCCN(CCOc1c(Cl)cc(Cl)cc1Cl)C(=O)n1ccnc1`, the molecule was classed as inactive. `COP(=S)(OC)Oc1ccc([N+](=O)[O-])cc1`: the molecule was classed as inactive and the AC50 was 26.7 µM (active). Take `COP(=S)(OC)Oc1ccc(SC)c(C)c1`: the AC50 was 27.8 µM (active). For `Oc1ccc(Cl)cc1Cc1ccccc1`, the result was inactive. Consider `CC(C)(C)C(O)/C(=C\c1ccc(Cl)cc1Cl)n1cncn1` (stereo unspecified), for which the result was inactive. Same read-out and setting: as for `O=S(=O)(O)C(F)(F)C(F)(F)C(F)(F)C(F)(F)C(F)(F)C(F)(F)C(F)(F)C(F)(F)F`, the entry is “inactive”. Turning to `Oc1cc(Cl)ccc1Oc1ccc(Cl)cc1Cl`, the AC50 was 14.1 µM (active). As for `CC1(C)C(C=C(Cl)Cl)C1C(=O)OC(C#N)c1ccc(F)c(Oc2ccccc2)c1` (stereo unspecified), the molecule was classed as inactive. As for `O=C(O)C(F)(F)C(F)(F)C(F)(F)C(F)(F)C(F)(F)C(F)(F)C(F)(F)F`, the AC50 was 100 µM (active). For `CCCN(CCC)c1c([N+](=O)[O-])cc(C(F)(F)F)cc1[N+](=O)[O-]`, the result was inactive.
